Values without a mark were called inactive. Entries that show only a call come without a potency. Activity calls are given as the source filed them. Calls come from the whole dose curve.
Target: Acetylcholinesterase (Homo sapiens) (UniProt P22303)
Assay: Acetylcholinesterase (AChE) small molecule antagonists: enzyme-based qHTS assay with human liver microsomes (AID 1347399); note: nearly all actives have a fitted effect of over 60% in size
Conditions: Potency: qHTS inhibition; outcome: qHTS inhibition; series mostly up to 115 µM
Procedure, shortened: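 Recombinant human AChE (50 mU/mL in the enzyme mix) and human liver microsomes (0.25 mg/mL final) were preincubated with compound and NADPH (0.25 mg/mL final) for 30 min at 37 C. Acetylthiocholine/DTNB was then added; thiocholine was read colorimetrically after 10 min at room temperature.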

Acetylcholinesterase (Homo sapiens), sequence (P22303 whole entry, looked up): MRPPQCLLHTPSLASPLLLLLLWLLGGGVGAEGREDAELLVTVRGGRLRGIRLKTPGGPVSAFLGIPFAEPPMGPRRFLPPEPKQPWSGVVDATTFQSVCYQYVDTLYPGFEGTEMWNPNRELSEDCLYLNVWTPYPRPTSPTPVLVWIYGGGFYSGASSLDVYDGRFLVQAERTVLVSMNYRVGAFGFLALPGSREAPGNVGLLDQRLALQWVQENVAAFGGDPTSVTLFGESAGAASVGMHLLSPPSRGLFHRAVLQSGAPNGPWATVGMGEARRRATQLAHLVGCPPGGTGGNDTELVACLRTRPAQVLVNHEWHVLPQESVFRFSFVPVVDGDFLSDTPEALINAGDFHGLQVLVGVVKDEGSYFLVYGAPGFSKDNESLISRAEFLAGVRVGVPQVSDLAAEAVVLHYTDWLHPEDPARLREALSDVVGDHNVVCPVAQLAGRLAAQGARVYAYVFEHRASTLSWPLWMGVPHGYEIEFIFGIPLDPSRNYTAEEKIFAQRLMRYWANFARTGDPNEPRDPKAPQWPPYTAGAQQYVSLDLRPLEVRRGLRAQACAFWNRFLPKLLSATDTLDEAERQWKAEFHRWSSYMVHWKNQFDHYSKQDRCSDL

| SMILES | Potency | activity change, negative = inhibition |
| --- | --- | --- |
| CNC1CCCN(c2c(F)cc3c(=O)c(C(=O)O)cn(C4CC4)c3c2OC)C1 (stereo not drawn) | inactive |  |
| C=CC(=O)OCC(O)COc1ccccc1 (stereo not drawn) | inactive |  |
| CC(C)CC(=O)C1C(=O)c2ccccc2C1=O | inactive |  |
| C/C=C\C/C=C/CCCCCCCCOC(C)=O | inactive |  |
| C/C=C(\C)C(C)=O | inactive |  |
| COc1ccc(S(=O)(=O)N2C(=O)[C@@](c3ccccc3OC)(N3C[C@H](O)C[C@H]3C(=O)N(C)C)c3cc(Cl)ccc32)c(OC)c1 | inactive |  |
| O=C(c1ccccc1O)c1ccccc1O | inactive |  |
| OC1OC[C@@H](O)[C@H](O)[C@H]1O (stereo partly drawn) | inactive |  |
| c1ccc(SCCSc2ccccc2)cc1 | inactive |  |
| Brc1nc2ccccc2s1 | inactive |  |
| N[C@H]1C(O)O[C@H](CO)[C@H](O)[C@@H]1O (stereo partly drawn) | inactive |  |
| Clc1ccc2cc3ccccc3cc2c1 | inactive |  |
| c1ccc(SSc2ccccc2)cc1 | inactive |  |
| O=C1CCCCCN1SSN1CCCCCC1=O | inactive |  |
| CCn1ccc(NS(=O)(=O)c2ccc(N)cc2)nc1=O | inactive |  |
| CC1(C)Oc2ccc(C#N)cc2[C@@H](N2CCCC2=O)[C@@H]1O | inactive |  |
| CC1CCC2CC1C2(C)C (stereo not drawn) | inactive |  |
| C[Si](NC1CCCCC1)(NC1CCCCC1)NC1CCCCC1 | inactive |  |
| CC(C)(C)C1=CC(=O)C(C(C)(C)C)=CC1=O | inactive |  |
| N[C@H](C(=O)O)c1ccc(O)cc1 |  | -0.0013% [at 23.6 µM] |
| CC(=O)Nc1c(I)cc(I)c(C(=O)O)c1I | inactive |  |
| CCCCNS(=O)(=O)c1ccccc1 | inactive |  |
| O=c1[nH]c(=O)c2[nH]c(=O)[nH]c2[nH]1 |  | 21.5% [at 10.5 µM] |
